Hit rate of the full screen: of about 5,600 compounds, about 780 (14%) were called active. Roughly 3% stayed inconclusive and do not appear here.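 Rule for the calls: active = mean signal decrease across replicates above about 35% based on untreated-well scatter, with enough replicates individually passing (limit read from the data); inconclusive = no rule stated though some were filed; inactive = the rest.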 Not all results are given here.

Data on 44 compounds can be found in PubChem BioAssay AID651742 (Broad Institute, 2012).

The test is described as follows: cytotoxicity in mouse NIH/3T3 fibroblasts, confirmation, cytotoxicity control for T. cruzi proliferation inhibitor project, cell-based, cherry-pick, single point (AID 651742).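 Note: 0% = median of neutral control wells and 100% = median of positive control wells.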 Particulars: NIH/3T3 viability, CellTiter-Glo ATP luminescence, 90 h; at 8.35 µM; hits give high values.
Take `COc1ccc(S(=O)(=O)N(C)C[C@H]2OCCCC[C@H](C)Oc3ccc(NS(=O)(=O)c4ccc(F)cc4)cc3C(=O)N([C@@H](C)CO)C[C@@H]2C)cc1`: the cytotoxicity (signal decrease) is -16.9% (inactive).
For `C[C@H](CO)N1C[C@H](C)[C@@H](CN(C)Cc2ccc(C(F)(F)F)cc2)OCCCC[C@H](C)Oc2ccc(NC(=O)C3CCCCC3)cc2C1=O`, the cytotoxicity (signal decrease) is 27.4% (inactive).
As to `C[C@H](CO)N1C[C@H](C)[C@@H](CN(C)Cc2ccc(C(=O)Nc3ccccc3N)cc2)Oc2c(NC(=O)c3ccc(-c4nccs4)cc3)cccc2C1=O`, the cytotoxicity (signal decrease) is -13.6% (inactive).
The value for `CNC[C@H]1OCCCC[C@H](C)Oc2ccc(NC(=O)Nc3c(C)noc3C)cc2C(=O)N([C@H](C)CO)C[C@H]1C` was 6.78% (inactive); that for `C[C@@H]1CN([C@H](C)CO)S(=O)(=O)c2ccc(C3=CCCC3)cc2O[C@H]1CN(C)Cc1ccccc1F` was 32% (inactive); that for `O=S(=O)(Cc1ccccc1)N1CCCCN2[C@@H](CO)[C@H](c3ccc(-c4ccccc4)cc3)[C@@H]2C1` was 41.5% (active).
Regarding `COc1ccc(S(=O)(=O)Nc2ccc3c(c2)C(=O)N([C@@H](C)CO)C[C@H](C)[C@H](CN(C)Cc2ccc(C(F)(F)F)cc2)O3)cc1`, the cytotoxicity (signal decrease) was 3.37% (inactive).
With `C[C@H](CO)N1C[C@H](C)[C@@H](CN(C)Cc2ccc(-c3ccccc3)cc2)Oc2ccc(NC(=O)CCC(F)(F)F)cc2CC1=O`, the cytotoxicity (signal decrease) is 32.2% (inactive).
For the compound `CC(=O)N(C)C[C@@H]1[C@@H](c2ccc(-c3ccccc3F)cc2)[C@@H](CO)N1C(C)=O`, the cytotoxicity (signal decrease) is 0.445% (inactive).
On to `O=C(c1cccc(F)c1)N1CCCCN2[C@H](CO)[C@H](c3ccc(-c4ccncc4)cc3)[C@H]2C1`, for which the cytotoxicity (signal decrease) is -11.1% (inactive).
For `COc1ccccc1C#Cc1ccc([C@@H]2[C@H](CO)N3CCCCN(C(=O)C4CCCC4)C[C@@H]23)cc1`, the cytotoxicity (signal decrease) was 53.5% (active).
`CN(C)C(=O)c1ccc(-c2ccc([C@H]3[C@@H](CO)N4CCCCN(CC5CC5)C[C@H]34)cc2)cc1`: the cytotoxicity (signal decrease) is -1.46% (inactive).
In the case of `CCN(C[C@H]1[C@H](c2ccccc2)[C@H](CO)N1C(=O)C1CC1)C(=O)NC1CCCC1` it was -12.5% (inactive).
Take `C[C@@H]1CCCCO[C@@H](CN(C)Cc2ccc3c(c2)OCO3)[C@@H](C)CN([C@@H](C)CO)C(=O)c2cc(NC(=O)Nc3ccccc3)ccc2O1`: the cytotoxicity (signal decrease) is 6.98% (inactive).
`Cc1cccc(-c2ccc([C@@H]3[C@H](CO)N4CCCCN(C(=O)c5ccc6c(c5)OCO6)C[C@@H]34)cc2)c1`: the cytotoxicity (signal decrease) was 69.7% (active).
As for `O=C(c1cnccn1)N1CC[C@@H]2[C@H](CO)Nc3ccc(-c4cccc(F)c4)cc3[C@@H]21`, the cytotoxicity (signal decrease) is 32.9% (inactive).
Take `C[C@@H]1CCCCO[C@@H](CN(C)Cc2ccc(Cl)c(Cl)c2)[C@H](C)CN([C@H](C)CO)C(=O)c2cc(NC(=O)Nc3ccc(F)cc3)ccc2O1`: the cytotoxicity (signal decrease) was 3.22% (inactive).
On to `Cc1ccccc1-c1ccc([C@H]2[C@H]3CN(S(=O)(=O)c4ccc(F)cc4)CCCCN3[C@H]2CO)cc1`, for which the cytotoxicity (signal decrease) is 12% (inactive).
As for `C[C@@H]1CCCCO[C@H](CN(C)S(=O)(=O)c2ccc(F)cc2)[C@H](C)CN([C@@H](C)CO)C(=O)c2cc(NS(=O)(=O)c3ccccc3)ccc2O1`, the cytotoxicity (signal decrease) was -7.76% (inactive).
For the compound `CN1C(=O)c2cc(NC(=O)Nc3ccccc3F)ccc2OC[C@H]2O[C@H](CC(=O)NCc3ccc(-c4ccccc4)cc3)CC[C@H]21`, the cytotoxicity (signal decrease) is 8.3% (inactive).
Consider `C[C@@H]1CN([C@@H](C)CO)C(=O)c2cc(NC(=O)C3CCCCC3)ccc2O[C@@H](C)CCCCO[C@H]1CN(C)Cc1ccncc1`, for which the cytotoxicity (signal decrease) is 2.54% (inactive).
Take `C[C@@H]1CN([C@H](C)CO)S(=O)(=O)c2ccc(C#C[C@@H](C)O)cc2O[C@@H]1CN(C)Cc1ccc(-c2ccccc2)cc1`: the cytotoxicity (signal decrease) is 14.4% (inactive).
Consider `Cc1ccc(S(=O)(=O)N(C)C[C@@H]2OCCCC[C@@H](C)Oc3ccc(NS(=O)(=O)c4ccc(F)cc4)cc3C(=O)N([C@H](C)CO)C[C@H]2C)cc1`, for which the cytotoxicity (signal decrease) was -0.859% (inactive).
In the case of `C[C@@H]1CCCCO[C@@H](CN(C)Cc2ccc(C(F)(F)F)cc2)[C@@H](C)CN([C@H](C)CO)C(=O)c2cc(NC(=O)Nc3ccccc3)ccc2O1` it was -2.03% (inactive); in that of `C[C@@H]1CN([C@H](C)CO)C(=O)c2cc(NC(=O)Nc3ccc(F)cc3)ccc2O[C@@H](C)CCCCO[C@@H]1CN(C)CC1CCCCC1`, 24.8% (inactive).
In the case of `CCC(=O)N1CC[C@@H]2[C@@H](CO)N(C)c3ccc(-c4ccc(F)cc4)cc3[C@@H]21` it was -22.3% (inactive); in that of `C[C@@H]1CN([C@@H](C)CO)S(=O)(=O)c2ccc(C#CCC3CCCC3)cc2O[C@H]1CN(C)C(=O)CC1CC1`, 15% (inactive); in that of `C[C@H]1CN([C@@H](C)CO)S(=O)(=O)c2ccc(C3=CCCC3)cc2O[C@@H]1CN(C)Cc1ccccc1`, 42.4% (active).
For the compound `C[C@@H]1CCCCO[C@@H](CN(C)C(=O)Nc2ccc(F)cc2)[C@H](C)CN([C@H](C)CO)C(=O)c2cc(NC(=O)Nc3cccc4ccccc34)ccc2O1`, the cytotoxicity (signal decrease) is 1.18% (inactive).
As for `C[C@@H]1CN([C@@H](C)CO)C(=O)CCCn2cc(nn2)CO[C@@H]1CN(C)S(=O)(=O)c1ccccc1F`, the cytotoxicity (signal decrease) was -3.89% (inactive).
For `COCC(=O)N(C)C[C@@H]1Oc2ncc(C#Cc3ccccc3OC)cc2C(=O)N([C@@H](C)CO)C[C@H]1C`, the cytotoxicity (signal decrease) is 1.95% (inactive).
The value for `C[C@@H]1CN([C@@H](C)CO)C(=O)c2cc(NC(=O)Nc3cccc4ccccc34)ccc2O[C@H]1CN(C)Cc1ccc(Oc2ccccc2)cc1` was 18.9% (inactive).
Take `COc1ccc(NC(=O)Nc2ccc3c(c2)C(=O)N([C@H](C)CO)C[C@H](C)[C@H](CN(C)S(=O)(=O)c2ccc(Cl)cc2)OCCCC[C@H](C)O3)cc1`: the cytotoxicity (signal decrease) was -12.7% (inactive).
Consider `CCCN(C)C[C@H]1Oc2cc(C#CC3CCCC3)ccc2S(=O)(=O)N([C@H](C)CO)C[C@@H]1C`, for which the cytotoxicity (signal decrease) was 26.3% (inactive).
In the case of `CCCC#Cc1ccc([C@@H]2[C@@H](C#N)N(C(=O)C3CCCC3)[C@@H]2CO)cc1`, the cytotoxicity (signal decrease) was 14.1% (inactive).
The value for `C[C@@H]1CCCCO[C@H](CN(C)C(=O)NC2CCCCC2)[C@H](C)CN([C@H](C)CO)C(=O)c2cc(NS(=O)(=O)c3ccc(Cl)cc3)ccc2O1` was -21.2% (inactive); that for `CCCNC(=O)N(C)C[C@@H]1Oc2ncc(C#Cc3ccccc3F)cc2C(=O)N([C@@H](C)CO)C[C@H]1C` was -5.73% (inactive).
As for `C[C@H](CO)N1C[C@H](C)[C@H](CN(C)Cc2ccc(-c3ccccc3)cc2)Oc2ccc(NC(=O)Nc3ccc(F)cc3)cc2CC1=O`, the cytotoxicity (signal decrease) was 43.5% (active).
For the compound `C[C@@H]1CN([C@@H](C)CO)C(=O)c2cc(NC(=O)Nc3ccc(C(F)(F)F)cc3)ccc2O[C@@H](C)CCCCO[C@H]1CN(C)C(=O)c1ccccc1`, the cytotoxicity (signal decrease) is 23.5% (inactive).
As to `COc1ccccc1-c1ccc2c(c1)O[C@H](CN(C)S(=O)(=O)c1ccc(C)cc1)[C@@H](C)CN([C@H](C)CO)S2(=O)=O`, the cytotoxicity (signal decrease) is 26.4% (inactive).
In the case of `CN1C(=O)c2cc(NC(=O)c3cnccn3)ccc2OC[C@@H]2O[C@H](CC(=O)N[C@@H]3CCN(Cc4ccccc4)C3)CC[C@@H]21`, the cytotoxicity (signal decrease) was -18.7% (inactive).
The value for `Cc1cc(C(=O)Nc2cccc3c2O[C@@H](CN(C)Cc2ccc(C(=O)Nc4ccccc4N)cc2)[C@H](C)CN([C@@H](C)CO)C3=O)n(C)n1` was 6% (inactive); that for `C[C@@H]1CN([C@@H](C)CO)C(=O)c2cc(NC(=O)Cc3ccccc3)ccc2O[C@@H]1CN(C)Cc1ccc(Oc2ccccc2)cc1` was 27.9% (inactive).
The value for `C[C@@H]1CN([C@H](C)CO)S(=O)(=O)c2ccc(C#CC3CCCC3)cc2O[C@@H]1CN(C)Cc1cccnc1` was 48.5% (active).
